This is a sample that favours compounds with a hit; in the whole collection about 6.6% have one here.
GRIN3A LBD mod: binders of NR3A ligand-binding domain, primary screen, biophysical, differential scanning fluorimetry, uHTS; hit rate 2.5% among 340,000; Tm shift relative to glycine control, % at 25 µM; NR3A LBD differential scanning fluorimetry, Tm shift; 0% = protein alone, 100% = glycine-bound protein; Glutamate receptor ionotropic, NMDA 3A (GRIN3A) ligand-binding domain; AID 1259313, 2017;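 active = melting temperature shift of at least 10% of the positive control shift, at one fixed dose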
Beta apoptosis: inhibitors of cytokine-induced beta cell apoptosis, primary screen, luminescence. AID 435005, 2010. protection from apoptosis, % (no concentration beside the values). INS-1E cytokine-induced death, ATP luminescence, 48 h; percent of positive-control rescue, neutral wells zero. hit rate 0.8% among 300,000;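 active = Every replicate reaches about 75%, or at least half do and their mean reaches it too, limit read from the data; inconclusive = At least half of replicates reach the limit but their mean does not; inactive = Under half of replicates reach the limit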;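 note: higher means more ATP so stronger rescue from cytokine killing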
Mdm2-MdmX inh: inhibitors of human Mdm2-MdmX association, primary screen, cell-based, luminescence, split luciferase, SaOS-2, uHTS. Protein Mdm4 (Homo sapiens) + E3 ubiquitin-protein ligase Mdm2 (Homo sapiens), …. inhibition, % at 8 µM. SaOS-2 split-luciferase Mdm2/MdmX complementation. hit rate 3% among 330,000;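 active = inhibition of at least 50% at 8 µM in the primary screen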
Target sequence (O15151 whole entry, looked up): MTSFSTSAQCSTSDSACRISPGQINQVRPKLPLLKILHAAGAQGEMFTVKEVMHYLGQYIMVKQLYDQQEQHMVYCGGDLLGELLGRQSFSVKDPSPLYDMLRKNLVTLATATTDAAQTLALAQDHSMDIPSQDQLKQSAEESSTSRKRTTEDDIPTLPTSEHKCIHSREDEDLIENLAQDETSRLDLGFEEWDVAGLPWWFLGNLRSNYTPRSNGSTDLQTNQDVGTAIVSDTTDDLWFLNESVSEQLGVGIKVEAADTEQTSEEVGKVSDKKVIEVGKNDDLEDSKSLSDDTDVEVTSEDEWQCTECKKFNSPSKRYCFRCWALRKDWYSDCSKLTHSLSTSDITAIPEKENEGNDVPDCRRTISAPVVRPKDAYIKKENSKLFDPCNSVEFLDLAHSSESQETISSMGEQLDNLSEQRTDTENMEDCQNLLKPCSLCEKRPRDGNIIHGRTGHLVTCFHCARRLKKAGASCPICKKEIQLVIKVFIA
Target sequence (Q00987 whole entry, looked up): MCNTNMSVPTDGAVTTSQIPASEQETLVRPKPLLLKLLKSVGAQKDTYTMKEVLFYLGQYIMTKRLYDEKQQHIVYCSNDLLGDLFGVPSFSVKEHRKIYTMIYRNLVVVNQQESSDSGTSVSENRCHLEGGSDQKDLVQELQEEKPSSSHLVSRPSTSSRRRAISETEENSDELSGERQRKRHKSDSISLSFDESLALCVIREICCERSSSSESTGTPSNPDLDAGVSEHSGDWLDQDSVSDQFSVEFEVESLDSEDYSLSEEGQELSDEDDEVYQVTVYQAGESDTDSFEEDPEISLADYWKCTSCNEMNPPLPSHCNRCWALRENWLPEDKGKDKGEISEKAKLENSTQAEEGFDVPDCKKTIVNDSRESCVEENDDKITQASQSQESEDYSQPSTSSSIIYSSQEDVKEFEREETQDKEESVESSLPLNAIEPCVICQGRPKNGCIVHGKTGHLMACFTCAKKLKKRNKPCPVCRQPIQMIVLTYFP
MPTP inh: mitochondrial permeability transition pore inhibitors, primary screen, biochemical, isolated mouse mitochondria, absorbance. Ca2+ swelling absorbance, 30 min. inhibition, % at 10 µM. hit rate 1.4% among 360,000. AID 602449, 2012;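 active = inhibition of 50% or more, scaled per plate between neutral and stimulator controls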
CSC inhib: cancer stem cell viability inhibitors, primary screen, luminescence | cancer stem cell-like cells viability | inhibition, % at 7.5 µM | hit rate 1.1% among 300,000; in the data active = inhibition above about 75%; inconclusive = no clear call, values can overlap the other calls; tested in HMLE shEcad cells
Gli-Sufu antag: Gli-Sufu pathway antagonists, primary screen, luciferase luminescence, Sufu-KO-LIGHT cells, uHTS; Sufu-KO-LIGHT fibroblasts, Gli luciferase reporter luminescence; inhibition, % at 5 µM; hit rate 0.74% among 340,000; AID 588413, 2011;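 active = inhibition above about 55%, limit read from the data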
Mdm2-MdmX conf: Mdm2-MdmX complex disruptors, retested hits, confirmation, luminescence, single concentration; shares compounds with Mdm2-MdmX inh; Mdm2-MdmX binding, luminescent assay; inhibition, % at 8 µM; hit rate 55% among 10,000; AID 489028, 2010; in the data active = inhibition above about 40%
FLuc counter: full-length luciferase signal inhibition, confirmation, counter-screen for Mdm2/MdmX interaction inhibitor project, cell-based, single concentration, SaOS-2; shares compounds with Mdm2-MdmX inh; SaOS-2 full-length luciferase counterscreen, luminescence; inhibition, % at 8 µM; hit rate 77% among 6,200;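 active = mean inhibition at 8 µM reaching about 37%, which flags the compound as non-specific, limit read from the data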;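 note: p53-null SaOS-2 cells with luciferase driven by a doxycycline-inducible promoter; compound on cells about two nights before reading with doxycycline added after day one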
Of the large screens only hits and unclear results are named; the others gave an inactive call (follow-up assays come after a bar, where shown).

Cc1cccc(NC(=O)c2ccccn2)c1C	none
Cc1ccc(NC(=O)C(=O)NCc2ccc(/C=C(/C#N)C(=O)NCc3cccnc3)o2)cc1	none
O=C(NC1CCCc2ccccc21)c1cn2ccccc2n1 (centres undefined)	none (no result: CSC inhib)
CCN(C(=O)COC(=O)CNC(=O)c1ccc(Cl)cc1Cl)c1c(N)n(Cc2ccccc2)c(=O)[nH]c1=O	none
C(=N\Nc1ccc2ccccc2n1)/c1ccc2c(c1)OCCO2	Mdm2-MdmX inh 68.6 | Mdm2-MdmX conf 79.4 | FLuc counter 98.2
CCOC(=O)C(C)NC(=O)Cn1ncc2c(=O)oc3ccc(C)cc3c21 (centres undefined)	none
Cc1cccc(-n2cc(-c3ccccc3)c3c(N4CCOCC4)ncnc32)c1	Mdm2-MdmX inh 67, CSC inhib 105 | Mdm2-MdmX conf 55 | FLuc counter 72
Cc1ccc2nc3c(c(Nc4cccc(O)c4)c2c1)CCC3	Mdm2-MdmX inh 60 | Mdm2-MdmX conf inactive
CCOc1ccc(-c2c(C(=O)N/N=C(\C)c3cccnc3)nnn2-c2nonc2N)cc1	Mdm2-MdmX inh 64 | Mdm2-MdmX conf inactive
Cc1oc(-c2ccccc2Cl)nc1CSCC(=O)N1CCCC1	Mdm2-MdmX inh 78 | Mdm2-MdmX conf 84 | FLuc counter inactive
O=C(c1cc(COc2cccc(C(F)(F)F)c2)on1)N1C[C@H]2CC[C@H]1C2	none
O=C(COC(=O)c1ccccc1C(=O)c1ccc(Cl)c([N+](=O)[O-])c1)NC1CC1	Mdm2-MdmX inh 99.9 | Mdm2-MdmX conf 96.3 | FLuc counter 51.5
Cc1ccccc1Cn1cc(NC(=O)c2cc(-c3cccs3)on2)cn1	Mdm2-MdmX inh 58 | Mdm2-MdmX conf inactive
CC(=O)SC1CC2=CC(=O)CCC2(C)C2CCC3(C)C(CCC34CCC(=O)O4)C12 (centres undefined)	Mdm2-MdmX inh 51 (no result: Beta apoptosis) | Mdm2-MdmX conf 48 | FLuc counter 96
O=C(CN1CCN(C(=O)c2cncn2-c2ccccc2)CC1)Nc1ccccc1Cl	none (no result: CSC inhib)
Cc1ccnc(NC(=O)CCCOc2cc(=O)n(C)c3ccccc23)c1	Mdm2-MdmX inh 75 | Mdm2-MdmX conf 84 | FLuc counter 117
CCc1cccc(NC(=O)CCCn2nc(CC)n3c(cc4occc43)c2=O)c1	none
CC1CCCCN1C(=O)COC(=O)c1cc([N+](=O)[O-])ccc1N (centres undefined)	none
Cc1onc(-c2c(F)cccc2Cl)c1C(=O)N(C)CCc1ccccn1	none
O=C(NCc1cccc(F)c1)C1CCC(=O)N(C2CCCC2)C1 (centres undefined)	none
O=C(Nc1ccc(Cl)cc1)N1CCCN(Cc2ccc(F)cc2)C1	Mdm2-MdmX inh 53.0 | Mdm2-MdmX conf inactive
Cc1ccc(C)c(C(=O)O/N=C(\N)c2ccc(Br)cc2)c1	Mdm2-MdmX inh 57 | Mdm2-MdmX conf 54 | FLuc counter 104
ON=C1c2ccccc2-c2ccc(O)cc21	none (no result: Beta apoptosis, Mdm2-MdmX inh, CSC inhib)
Cc1ccc2[nH]c(=O)c(CN(Cc3cccs3)Cc3nnnn3Cc3ccccc3)cc2c1	none | Mdm2-MdmX conf inactive
O=C1/C(=C/c2ccccc2Cl)SC(=S)N1CCC(=O)N1CCCCC1CCO (centres undefined)	Mdm2-MdmX inh 53 | Mdm2-MdmX conf inactive
N/C(=N\OC(=O)C12CC3CC(CC(C3)C1)C2)c1ccccc1	Mdm2-MdmX inh 54.4 | Mdm2-MdmX conf inactive
O=C(COC(=O)c1ccccc1F)NC(=O)NC1CCCC1	none (no result: CSC inhib)
C[C@]12CCC3C(CC[C@H]4CCCC[C@]34C)C1CC[C@@]2(O)CNCCO (some centres undefined)	Mdm2-MdmX inh 98 | Mdm2-MdmX conf 79 | FLuc counter 42
C#CCOCCOCCOCCNc1nc(N2CCN(C(=O)CCCCCCCCCCNC(=O)[C@H](CCCCN)n3cc(C[C@@H](C)CC)nn3)CC2)nc(N2CCN(C(=O)CCCCCCCCCCNC(=O)[C@@H]([C@H](C)O)n3cc(C)nn3)CC2)n1	GRIN3A LBD mod 11, Beta apoptosis 99, Mdm2-MdmX inh 97 | Mdm2-MdmX conf 97 | FLuc counter inactive
Cc1[nH]nc(-c2ccc(O)c(C)c2O)c1Oc1ccccc1	none (no result: CSC inhib)
O=c1[nH]c(CCl)nc2cc(-c3ccc(F)cc3)sc12	Mdm2-MdmX inh 94 | Mdm2-MdmX conf inactive
COc1ccc(C(=O)CC(C(=O)O)c2ccc3c(c2)OCO3)cc1OC (centres undefined)	none (no result: GRIN3A LBD mod, Beta apoptosis, Mdm2-MdmX inh, CSC inhib, Gli-Sufu antag)
Cc1ccc(OCCSc2nc3ccccc3n2CCC(=O)O)c(C(C)C)c1	none (no result: GRIN3A LBD mod, Beta apoptosis, Mdm2-MdmX inh, CSC inhib, Gli-Sufu antag)
COc1cccc(/C=C/C(=O)NNC(=O)c2ccco2)c1OC	none (no result: CSC inhib)
CCOc1cc(-c2c(C#N)c(N)nc3c2CCc2ccccc2-3)ccc1O	Mdm2-MdmX inh 81 | Mdm2-MdmX conf 79 | FLuc counter 51
CC(NC(=O)Cc1ccsc1)c1ccc(F)cc1 (centres undefined)	none
COc1ccc(-c2cccc(-c3cc(=O)oc4cc(OC)cc(OC)c34)c2)cc1	GRIN3A LBD mod 15, Mdm2-MdmX inh 78 (no result: Beta apoptosis, CSC inhib) | Mdm2-MdmX conf 54 | FLuc counter 68
O=C(/C=C/c1ccco1)NC(=S)Nc1ccc(N2CCCC2)cc1	Mdm2-MdmX inh 61 | Mdm2-MdmX conf 62 | FLuc counter 52
O=C(NCc1ccc(F)cc1)C(=O)Nc1nc(C23CC4CC(CC(C4)C2)C3)cs1	Mdm2-MdmX inh 58.8, CSC inhib 75.1 | Mdm2-MdmX conf inactive
CC1=CC(C)(C)N2C(=O)C3(C(C#N)=C(N)Oc4cc(O)ccc43)c3c(C)c(C)cc1c32 (centres undefined)	Mdm2-MdmX inh 68 | Mdm2-MdmX conf 61 | FLuc counter 48
O=C1Nc2ccccc2CN2C(=O)c3cc(Cl)ccc3NC(=O)C12 (centres undefined)	none (no result: GRIN3A LBD mod, Beta apoptosis, Mdm2-MdmX inh, CSC inhib, Gli-Sufu antag)
COc1ccc(CNC(=O)/C=C/c2cc([N+](=O)[O-])ccc2OC(F)F)cc1	none

Bioassay records as filed in PubChem BioAssay.
